In PubChem BioAssay (NCATS) one finds Potency data, which are given here for 16 compounds.

Molecules are shown by their SMILES. Results filed as inconclusive are left out. Calls of active or inactive are those of the source. Calls come from the whole dose curve; as a rule, active = well fitted curve in the direction sought with a large enough effect; inconclusive = small, poorly fitted or top-dose-only effect, or another doubt; inactive = no such curve, though single readings can be large; an effect the other way counts as inactive or inconclusive.

Experiment [1] can be described thus: Primary qHTS for inhibitors of nuclear receptor binding SET domain protein 2 (NSD2) in an isogenic RCH-ACV NSD2 p.E1099K mutant (9B) (AID 1645876). The settings on record: RCH-ACV NSD2 E1099K (9B) viability, CellTiter-Glo, 72 h; series mostly up to 44.9 µM.
Experiment [2] in a line: Primary qHTS for inhibitors of nuclear receptor binding SET domain protein 2 (NSD2) in an RCH-ACV wild type WT cells (2C) (AID 1645877). Conditions: RCH-ACV (leukaemia line) NSD2 WT (2C) viability, CellTiter-Glo, 72 h; series mostly up to 44.9 µM. For orientation: Quantitative high-throughput screening tests each substance at several concentrations.
Note: nearly all actives have a fitted effect of over 70% in size.
Potency is the fitted concentration of half-maximal effect.

`O=C(Oc1ccccc1)c1ccccc1O`: the Potency result in experiment [1] and in experiment [2] was “inactive” each time.

Consider `CN(C)CCN(Cc1ccsc1)c1ccccn1`, for which the Potency entry in experiment [1] and in experiment [2] was “inactive” throughout.

Consider `Cc1[nH]cnc1-c1ccc(Cl)cc1`, for which the Potency result in experiment [1] and in experiment [2] was “inactive” each time.

Turning to `O=C(CCOCCOCCOCCOCCC(=O)Nc1c(I)cc(I)c(C(=O)O)c1I)Nc1c(I)cc(I)c(C(=O)O)c1I`, the Potency entry in experiment [1] and in experiment [2] was “inactive” each time.

As to `CC(=O)Oc1ccc(C2(c3ccc(OC(C)=O)cc3)Oc3ccccc3NC2=O)cc1`, the Potency in experiment [1] was 8.17 µM (active); in experiment [2], 10.3 µM (active).

In the case of `CCO[C@H](Cc1ccc(OCCc2ccc(OS(C)(=O)=O)cc2)cc1)C(=O)O`, the Potency result in experiment [1] and in experiment [2] was “inactive” throughout.

For the compound `CC1c2ccccc2CN1NC(=O)c1ccc(Cl)c(S(N)(=O)=O)c1` (configuration not stated), the Potency result in experiment [1] and in experiment [2] was “inactive” in each case.

Take `COc1cc(C(=O)NC2CCCNC2)cc(OC)c1OC` (configuration not stated): the Potency entry in experiment [1] and in experiment [2] was “inactive” throughout.

For `N#C/C(=C1/SC[C@@H](c2ccc(Cl)cc2Cl)S1)n1ccnc1`, the results for the Potency in experiment [1] and in experiment [2] were 13.3 µM (active) and 11.9 µM (active), respectively.

For the compound `COc1ccc(/C(C)=C/C(=O)O)c(OC)c1`, the Potency entry in experiment [1] and in experiment [2] was “inactive” in each case.

On to `OC[C@]1(O)OC[C@@H](O)[C@H](O)[C@@H]1O`, for which the Potency entry in experiment [1] and in experiment [2] was “inactive” throughout.

In the case of `COC(=O)c1ccc(NC(C)=O)cc1OC`, the Potency result in experiment [1] and in experiment [2] was “inactive” each time.

Consider `CC(C)OP(=O)(CP(=O)(OC(C)C)OC(C)C)OC(C)C`, for which the Potency entry in experiment [1] and in experiment [2] was “inactive” in each case.

Take `O=C(O)C(=O)Nc1cccc(-c2nn[nH]n2)c1`: the Potency result in experiment [1] and in experiment [2] was “inactive” in each case.

For the compound `O=C(O)c1ccccc1S`, the Potency result in experiment [1] and in experiment [2] was “inactive” each time.

For `CC(=O)[C@@]1(O)CC[C@H]2[C@@H]3C[C@H](C)C4=CC(=O)CC[C@]4(C)[C@H]3CC[C@@]21C`, the values for the Potency in experiment [1] and in experiment [2] were 23.7 µM (active) and 15 µM (active), respectively.
